# Measured values: PubChem BioAssay (NCI)
# Compounds without any hit were thinned out: in the full panel of roughly 83,000, 20% have a hit.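 Percent growth is the endpoint: 0 to 100 indicates growth inhibition (40 means 60% inhibition), 0 means no net growth, and negative values indicate cell death.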 A number with no mark means an inactive call. Active and inactive are the calls of the source. The calls were made as follows: active = growth percent below 10; inactive = the rest.
# Tested on: HL-60(TB) leukemia
# Assay: NCI-60 one-dose screen, 48 h (100 = growth as untreated, 0 = no growth, -100 = all killed)
# Conditions: 10 µM unless noted
row,Structure (SMILES),growth
1,COc1cc(/C=C/C(=O)c2c(C)nc3ccccc3c2/C=C/c2ccc(C)cc2)cc(OC)c1OC,12.5%
2,C=CC(=O)N[C@@H](/C=C/C(=O)OCC)Cc1ccc(-c2cc(Cl)cc(Cl)c2)cc1,-27.4% (active)
3,CCN1C(=O)N(CC)C2Nn3c(s/c(=C\c4ccccc4F)c3=O)=NC21 (stereo not drawn),7.77% (active)
4,COC(=O)CC/C(C)=N\Nc1ccc([N+](=O)[O-])cc1,24.5%
5,CCN(CCCCCCCCCCN1CC(=O)N(CCCCCCCCCCN(CC)Cc2ccccc2OC)CC1=O)Cc1ccccc1OC,-67.9% (active)
6,O=C(/C=C/C12c3ccccc3C(c3ccccc31)C1C(=O)NC(=O)C12)c1ccc(Cl)cc1 (stereo not drawn),-6.98% (active)
7,CCCOc1ccc(/C=N/Nc2cc(C)nc3ccc(Cl)cc23)cc1,-48% (active)
8,COc1ccc(F)c(F)c1C(=O)c1cnc(NC2CCN(S(C)(=O)=O)CC2)nc1N,-32.2% (active)
9,CCOc1c(OC)cc2c(c1O)C(=O)N[C@@H]1[C@@H](O)[C@@H](O)[C@H](O)C[C@@H]21,100%
10,COc1ccc(OC)c(C(=O)c2oc3ccc(Br)cc3c2N)c1,-10.2% (active)
11,CCCCNC(=O)NS(=O)(=O)c1ccc(N2N=C(c3ccc(C)cc3C)CC2c2ccc(OC)cc2)cc1 (stereo not drawn),17.4%
12,O=[N+]([O-])c1ccc(/C=N\Nc2ccccc2)cc1,94.6%
13,CC[C@H](Nc1ncnc2nc[nH]c12)c1nc2cccc(CC(=O)c3ccc(C(=O)NO)cc3)c2c(=O)n1-c1ccccc1,75.5%
